MCF10A rerep – A quantitative high throughput screen for small molecules that induce DNA re-replication in MCF 10a normal breast cells. Potency, µM (doses to about 46.1 µM), actives largely listed as activators. AID 624296, 2012. MCF 10A DNA re-replication, Hoechst nuclear intensity, 48 h. 2.9% of 350,000 active; further: nearly all actives have a fitted effect of over 50% in size
SW480 rereplic – A quantitative high throughput screen for small molecules that induce DNA re-replication in SW480 colon adenocarcinoma cells; SW480 DNA re-replication, Hoechst DNA content imaging, 48 h; Potency, µM (top dose mostly 46.1 µM), hits mostly activators; 1.8% of 340,000 active; AID 624297, 2012; further: nearly all actives have a fitted effect of over 55% in size
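Hoechst fluorescence of nuclei (405 nm excitation, 500-530 nm emission) measured by plate-scanning imager after 48 hr compound exposure at 37 C; re-replication scored as increased number of nuclei with elevated intensity.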
KB-3-1 tox – qHTS assay for MDR1-selective chemotherapeutics: Primary screen using the parental adenocarcinoma cell KB-3-1. 1.4% of 400,000 active. KB-3-1 viability, CellTiter-Glo ATP luminescence, 72 h. Potency, µM (titrated, usually from 46.1 µM), actives largely listed as cytotoxic. AID 1347075, 2019; further: nearly all actives have a fitted effect of over 60% in size
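72 h, 37 °C compound treatment of KB-3-1 parental cells; CellTiter-Glo added, 10 min, luminescence read. Data corrected against DMSO-only plates and normalized before curve fitting.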
IL1B secr inh – qHTS for Inhibitors of Inflammasome Signaling: IL-1-beta AlphaLISA Primary Screen. THP-1 LPS/ATP IL-1B secretion, AlphaLISA, 16 h; hits give low values. activity change, % at 57.5 µM. 4.7% of 360,000 active; in the data active means activity change below about -50%; inconclusive means mostly about -30% to -49%
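Secreted IL-1B measured by AlphaLISA bead assay after 16 h compound exposure of THP-1 cells; compounds (final up to 57.5 uM) added 1 h before LPS (250 ng/mL) and ATP (1.25 mM) stimulation; lower signal means less secretion.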
KB-V1 cytotox – qHTS assay for MDR1-selective chemotherapeutics: Primary screen using the drug-selected MDR subline cells KB-V1. KB-V1 MDR cells viability, CellTiter-Glo, 72 h. Potency, µM (series often up to 46.1 µM), usual class: cytotoxic. 3.4% of 400,000 active. AID 1347076, 2019; further: nearly all actives have a fitted effect of over 60% in size
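Compound-treated KB-V1 multidrug-resistant cells, 72 h, 37 degrees C; viability by CellTiter-Glo. Fitted qHTS curves give the values.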
A number is an active result; i = inactive; ? = inconclusive; nt = not tested or not shown; [ ] = another dose, or the depositor's remark. Hits are enriched below; roughly 9.9% of the tested compounds scored in any of these assays. Unless noted, the call rests on the fitted dose curve; in most records, active means well fitted curve in the direction sought with a large enough effect; inconclusive means small, poorly fitted or top-dose-only effect, or another doubt; inactive means no such curve, though single readings can be large; an effect the other way counts as inactive or inconclusive.

SMILES	MCF10A rerep	SW480 rereplic	KB-3-1 tox	IL1B secr inh	KB-V1 cytotox
Cc1cccnc1NC(=O)CCNC(=O)c1ccc(Br)cc1	i	i	?	i	i
N=c1n(Cc2ccccc2)c2ccccc2n1Cc1ccccc1	?	23.1µM	?	nt	18.4µM
CCCN(CC(=O)Nc1ccccc1OC)C(=O)CC1CCCC1	i	i	i	i	i
CN(Cc1cnc2nc(N)nc(N)c2n1)c1ccc(C(=O)NC(CCC(=O)O)C(=O)O)cc1C(F)(F)F (stereo unspecified)	i	i	0.013µM	i	?
COc1ccc(NS(=O)(=O)c2ccc3c(c2)n(C)c(=O)n3C)cc1	5.8µM	i	i	-70.4	i
C(#CCN1CCCC1)CC(c1ccccc1)c1ccccc1	13µM	i	i	-63.9	?
CN1CCN(S(=O)(=O)c2cccc(C(=O)Nc3nc(-c4ccccc4)cs3)c2)CC1	?	i	?	i	3.3µM
Cc1noc(C)c1-c1ccc2nc[nH]c(=O)c2c1	i	i[9.22 µM]	13µM	nt	?
S=c1[nH]nc(-c2cc3c(s2)-c2ccccc2CC3)o1	?	8.2µM	i	i	i
Cc1cc(Br)ccc1NC(=O)c1cn(C2CCCC2)c(=O)c2c1c1ccccc1n2C	nt	nt	?	nt	i
O=C(CCCCC(=O)NN=Cc1ccccc1O)NN=Cc1ccccc1O	?	1.46µM	?	i	i
Cc1nnc(SCC(=O)Nc2cccc(S(N)(=O)=O)c2)n1-c1ccccc1	i	i	i	i	i
COc1ccccc1Cc1c(-c2cccc(Cl)c2)nc2ccc(C)cn12	nt	nt	?	i	?
CC(C)N1C(=O)C(Cc2nc3ccccc3c(=O)n2-c2ccccc2)c2ccccc21 (stereo unspecified)	i	i	i	i	i
CC(Sc1nnnn1-c1ccccc1)C(=O)Nc1ccc(Cl)cn1 (stereo unspecified)	?	i	i	i	18µM
CSCCC(=O)Nc1nc(-c2ccccn2)cs1	i	?	i	i	?
Cc1c(Cl)c([N+](=O)[O-])nn1CC(=O)NCc1cccs1	i	i	i	i	18.4µM
CCc1ccc(-n2nc3cc(C)c(NC(=O)c4cc(Cl)ccc4OC)cc3n2)cc1	nt	nt	i	nt	i
CCCN(C(=O)Cn1ncc2c1-c1ccccc1OC2)c1cccc(C)c1	nt	nt	i	nt	i
Cc1cc(C)c2sc(N3CCN(C(=O)c4ccc(N(C)C)cc4)CC3)nc2c1	nt	nt	i	nt	i
Cc1cc2nc(CCN(Cc3cccnc3)C(=S)Nc3ccccc3)[nH]c2cc1C	16.4µM	i	i	-50.3	?
CC(=O)N=c1c(C#N)cc2c(=O)n3ccccc3nc2n1Cc1ccccc1	8.2µM	5.8µM	i	i	i
CCOC(=O)c1ccc2nc(NC(=O)C(C)C)sc2c1	i	i	i	i	i
Cc1ccc2[nH]cc(CCNC(=O)c3ccc4c(c3)OCO4)c2c1	i	?	i	-53	i
O=C(Nc1ccc(Cl)cn1)c1ccc(-c2ccc(Cl)c(Cl)c2)o1	18.4µM	i	i	i	i
SMILES	MCF10A rerep	SW480 rereplic	KB-3-1 tox	IL1B secr inh	KB-V1 cytotox
CN(CC(=O)NCCCc1ccccc1)Cc1ccc(Br)cc1	i	i	i	i	i
COc1cc(SC)ccc1C(=O)N1CCc2ccccc21	i	i	i	i	i
CCN1C[C@@H]2[C@@H]3C(=O)N(Cc4ccccc4)C(=O)[C@@H]3[C@](C)(C1=O)N2C(=O)c1ccc(Cl)c(Cl)c1	i	i	i	?	i
O=c1[nH]c(C2CCN(S(=O)(=O)Cc3ccccc3)CC2)nc2c1nnn2Cc1ccccc1	i	i	i	i	i
CCOC(=O)COc1ccccc1/C=C1/NC(=O)NC1=O	i	i	i	?	i
CC(=O)Nc1ccccc1N(CC(O)Cn1c2ccccc2c2ccccc21)S(=O)(=O)c1ccc(C)cc1 (stereo unspecified)	?	23µM	i	?	?
CN(CC(=O)Nc1ccccc1C(=O)NC1CC1)Cc1cccs1	i	?	i	i	i
O=C(Cn1ncc2ccsc2c1=O)N1CCN(c2ccccc2F)CC1	nt	nt	i	nt	i
Clc1ccc(-c2cn3cc(Br)ccc3n2)cc1Cl	i	i	i	i	i
O=c1[nH]c(=O)n2c(c1-c1ccccc1)OC(CBr)C2 (stereo unspecified)	nt	nt	i	i	i
COc1ccccc1NS(=O)(=O)c1ccc(C(=O)NCC(c2cccs2)N2CCOCC2)cc1 (stereo unspecified)	i	i	i	i	?
COc1ccccc1C(=O)Nc1nnc(CCc2ccccc2)s1	?	6.5µM	12µM	i	?
Cn1ncc2c(Nc3ccc4ccccc4c3)ncnc21	?	16µM	i	i	?
C=C1CC(COc2ccc3c(C)c(Cl)c(=O)oc3c2)(c2ccccc2)OC1=O (stereo unspecified)	4.6µM	?	?	-100	?
C=CCc1c(NCCO)nc(C)[nH]c1=O	i	i	i	i	i
Cc1ccncc1CNC(=O)c1ccccc1	i	i	i	i	i
CN(C)c1nc(=NCc2ccco2)ss1	21µM	i	i	-89	i
Nc1nccnc1C(=O)OCC(=O)C12CC3CC(CC(C3)C1)C2	i	i	i	i	i
COc1cc(/C=C(\C#N)c2nc3ccccc3[nH]2)ccc1OC(=O)c1ccco1	?	i	i	-62	?
CCN(CC)CCN(C(=O)c1ccc2c(c1)OCCO2)c1nc2cc(C)cc(C)c2s1	i	i	nt	-57	nt
CC(C)C(C(=O)OCC(=O)c1ccccc1)N1C(=O)C2C3C=CC(C3)C2C1=O (stereo unspecified)	i	i	i	i	i
O=C(Nc1ccc(N=Nc2ccccc2)c(NC(=O)C2CCCO2)c1)C1CCCO1 (stereo unspecified)	?	i	i	-83	?
O=C(C[n+]1csc2ccccc21)c1ccc(O)c(O)c1	nt	nt	i	nt	i
COc1ccc2nc(NC(=O)CCn3cccc3)sc2c1	i	i	i	i	18.4µM
COc1ccc(NC2=NCC(Cc3ccc(Br)cc3)S2)cc1 (stereo unspecified)	?	?	23µM	-91	i
COC(=O)N1CCC2CC1c1c(Cl)cccc12 (stereo unspecified)	nt	nt	i	i	i
Cc1cc(C)nc(SCC(=O)Nc2ccc(S(=O)(=O)NC(C)(C)C)cc2)n1	i	i	i	i	21µM
Cc1ccc2nc(NC(=O)c3ccccc3F)sc2c1	i	i[9.22 µM]	i	i	?
CCCCCCn1cc(CN2CC(N(C)C)CS2(=O)=O)nn1 (stereo unspecified)	nt	nt	i	i	i
CC1(C(=O)Nc2cccc(OC(F)(F)F)c2)Cc2c(-c3ccc(C(N)=O)cc3)ccnc2O1 (stereo unspecified)	nt	nt	i	i	?

Compound activity deposited in PubChem BioAssay by National Center for Advancing Translational Sciences (NCATS).
